# In all, about 390,000 compounds went through this assay and about 35 (0.009%) were called active. Roughly 6% stayed inconclusive and do not appear here. The entries come from a sample that favours actives as a whole. A number with no mark means an inactive call. Calls come from the whole dose curve; as a rule, active = well fitted inhibition curve with a large enough effect in the polarisation, with a control signal flat (not every such curve was filed as active); inconclusive = small, poorly fitted or top-dose-only effect, or effect the other way, or a change in a side signal; inactive = no such curve, though single readings can be large or run the other way; the % refers to the polarisation.
# Target: Peptidyl-prolyl cis-trans isomerase NIMA-interacting 1 (Homo sapiens) (UniProt Q13526)
# Sequence (Q13526 whole entry, looked up): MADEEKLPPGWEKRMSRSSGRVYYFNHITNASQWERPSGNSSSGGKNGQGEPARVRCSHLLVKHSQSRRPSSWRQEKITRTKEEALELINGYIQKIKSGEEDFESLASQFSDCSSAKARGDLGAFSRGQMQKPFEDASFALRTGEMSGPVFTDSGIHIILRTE
# Assay: qHTS Assay to Find Inhibitors of Pin1
# Conditions: Pin1 FP peptide displacement, HiFluor488, 10 min; series mostly up to 115 µM; activity, negative = inhibition: at the top concentration
# Excerpt: NIH Molecular Libraries Probe Production Network [MLPCN]
# NIH Chemical Genomics Center [NCGC]
# The unique chemical properties of Pro allow for the adoption of two completely distinct amide bond conformations (cis and trans). Peptidyl-prolyl cis/trans isomerases (PPIases) are evolutionary conserved enzymes that catalyze cis/trans isomerization of peptidyl-prolyl peptide bonds. Distinct from all other PPIases such as cyclophilins and FK506-binding proteins (FKBPs), Pin1 binds a subset of phos.Ser/Thr-Pro-containing proteins using its protein-targeting WW domain and isomerizes only specific phos.Ser/Thr-Pro bonds, which cannot be effectively catalyzed by other known PPIases.
# Pin1-catalyzed conformational regulation can control a spectrum of activities of many key regulators in diverse cellular processes such as cell growth, genotoxic and other stress responses, immune response, germ cell development, neuronal differentiation and survival. Pin1 has emerged as a novel molecular timer that modulates its multiple targets at various steps of a given cellular process to synergistically control the amplitude and duration of a cellular response or process. Importantly, Pin1 is tightly regulated by multiple levels and its deregulation has an important role in a growing number of pathological conditions, including cancer, Alzheimer's disease, aging, asthma and microbial infection, providing a potentially new therapeutic option.
# The goal of this screen is to find small-molecule inhibitors of Pin1 using a fluorescence polarization competition assay. A HiFluor-488-labeled peptide binds to the active site of Pin1 and can be displaced by compounds. Compounds were screened as a concentration-titration series that ranged from 57 uM to 0.7 nM.
# NCGC Assay Protocol Summary:
# Pin1 (0.6 uM) was dispensed into black, solid 1536-well plates at 2 uL/well in 10 mM HEPES (pH 7.5), 10 mM NaCl, 0.01% Tween20, 1 mM DTT, and 1% glycerol. Then, 23 nL of compounds or DMSO were delivered to each well using a pin tool. Two uL of Pin1-1b-HiFluor488 peptide (10 mM HEPES (pH 7.5), 10 mM NaCl, 0.01% Tween20, 1 mM DTT, and 1% glycerol, 0.02 uM Pin1-1b-HiFluor488) was then dispensed, and plates were incubated at room temperature for 10 min. The plates were measured on a ViewLux plate reader for fluorescence polarization signal using a 480/20 nM nm excitation filter and 540/25 nM nm S and P emission filters with a 20 second exposure. The %Activity was determined from the corrected fluorescence polarization values. Unlabeled Pin1-1c peptide was used as a control (3.5 mM two-fold serial; 20 uM final concentration) along with a 1x (0.3 uM) and 0x (no-enzyme) Pin1 enzyme control to normalize %Activity of identified inhibitors; 0x enzyme values corresponded to 100%Activity (full inhibition), while 1x Pin1 enzyme values were used to normalize 0%Activity (no inhibition).
# Concentration-response curves were fitted to the signals arising from the resulting fluorescence polarization. The concentration-effect curves were then classified based on curve quality (r2), response magnitude and degree of measured activity, and compounds were subsequently categorized based on their curve class.
# Keywords: Peptidyl prolyl isomerase, Pin1, fluorescence polarization, MLSMR, MLPCN, NIH Roadmap, qHTS, NCGC
# Potency is the fitted concentration of half-maximal effect.
Compound,"activity, negative = inhibition [%]",Potency
COc1cc(Cl)c(C)cc1Nc1nnc(-n2nc(C)cc2C)c2ccccc12,0.488,
O=C(NC1CC(=O)N(c2ccc(F)cc2)C1)c1ccc(S(=O)(=O)N2CCCC2)cc1 (configuration not stated),-9.06,
O=C(COc1ccccc1)NCc1ccc2c(c1)CCN2C(=O)c1ccc(F)cc1,-3.72,
COc1ccc(OC)c(NC(=O)CN2CCCN(Cc3cc(C)ccc3C)S2(=O)=O)c1,-5.1,
COc1ccc(-c2onc(C)c2C)cc1S(=O)(=O)NCc1cccs1,-1.97,
O=C(COc1ccccc1F)Nc1ccc(C(=O)OCc2cc(=O)n3nc(C4CC4)sc3n2)cc1,-6.29,
COc1cc(OC)c2c(C)cc(=O)oc2c1C(CCN1CCCCC1)c1ccc(N(C)C)cc1 (configuration not stated),0.75,
COc1ccc(C(=O)N(Cc2ccccc2)Cc2ccc(OC)c(COc3ccc(NC(C)=O)cc3)c2)c(O)c1,2.36,
Cc1ccc2sc(N(Cc3cccnc3)C(=O)C3COc4ccccc4O3)nc2c1C (configuration not stated),6.41,
CCCN1CCC(=O)N(C(CSc2ccc(C)cc2)Cc2ccccc2)CC1 (configuration not stated),1.02,
O=C1C(F)N([S+](=O)([O-])c2ccc3c(c2)OCCO3)CCN1[S+](=O)([O-])c1c(F)cccc1F (configuration not stated),0.717,
COc1ccc(OCc2ccc(-c3nc(C#N)c(N4CCN(c5ccccc5)CC4)o3)o2)cc1,-7.37,
COc1ccc(-c2ccc3ncnc(NCc4cccs4)c3c2)cc1OC,0.753,
COc1cccc(NC(=O)c2ccc3nc(CCc4ccccc4)oc3c2)c1,14.7,
CS(=O)(=O)c1ccc(-c2nnc(NC(=O)c3ccc4c(c3)OCCO4)o2)cc1,0.171,
CCc1cc2c(cc3c(=O)n(CC(=O)N4CCN(c5cc(Cl)ccc5C)CC4)ncn32)s1,3.35,
COc1ccc(N2CCN(S(=O)(=O)CCNC(=O)C(c3ccccc3)c3ccccc3)CC2)cc1,-3.85,
Cc1noc(C)c1-c1ccc2ncnc(NCc3ccc4[nH]ccc4c3)c2c1,4.44,
COc1ccc(C2Nc3ccccc3C(=O)N2Cc2ccco2)cc1COc1cccc(NC(C)=O)c1 (configuration not stated),47.2,
COc1ccccc1CNC(=O)c1ccc(NC(=O)N2CC(C)Sc3ccccc32)cc1 (configuration not stated),7.05,
COc1ccc(Cn2cc(C(=O)c3ccc(C)cc3)c(=O)c3cc(OC)c(OC)cc32)cc1,8.62,
CC1CCCCN1S(=O)(=O)c1ccc(F)c(C(=O)Nc2ccccc2C(F)(F)F)c1 (configuration not stated),-3.9,
Cc1ccc(Cn2ncc3c4sc(C)cc4n(C)c3c2=O)c(C)c1,2.78,
Cc1ccc(S(=O)(=O)NC(N)=NCCC[C@@H](NC(=O)CNC(=O)c2ccccc2)C(=O)Nc2cc(C(F)(F)F)ccc2Cl)cc1,4.14,
Brc1ccc2c(c1)NC(c1cccnc1)=NC(c1ccccc1)=N2,-8.22,

Compound,"activity, negative = inhibition [%]",Potency
O=C1CCc2cc(S(=O)(=O)Nc3cccc(Oc4ccccc4)c3)ccc2N1,4.76,
O=C(NCc1ccccn1)[C@]1(C(F)(F)F)C[C@H](CCc2ccccc2)CCCO1,-0.539,
C=C1CCN(C(CC(C)C)C(=O)NCc2cc(OC)c(OC)c(OC)c2)S(=O)(=O)c2ccccc21 (configuration not stated),3.4,
Cc1cccc2c1-c1sc(C(=O)Nc3ccc(F)cc3F)cc1CO2,-0.856,
COc1ccc(C2/C=C\CN(Cc3ccco3)C(C)C(=O)N2Cc2ccc(F)cc2)cc1 (configuration not stated),25.5,
CCCS(=O)(=O)N1CCC(n2c(C(F)(F)F)nc3cccnc32)CC1,1.49,
COCCNC(=O)CSc1nc(-c2ccccc2)[nH]c1-c1ccc(C)cc1,1.52,
Cc1ccc(CNC(=O)CSc2c(C)cnc3c2c(=O)n(C)c(=O)n3C)cc1,-9.06,
COc1cccc(Cn2c(SCc3ccc(C(=O)N4CCC(C)CC4)cc3)nc3ccncc32)c1,5.45,
O=C(c1ccccc1F)N1CCC(c2nc3c(nnn3Cc3cccc(F)c3)c(=O)[nH]2)CC1,-1.2,
O=C(NCC1CC1)C1(C(F)(F)F)C/C(=C\CCO)CCCO1 (configuration not stated),3.33,
Cc1ccc(NC(=O)c2cc3cc(C)ccc3n2C)cc1,-5.9,
CCc1ccc(CNC(=O)C2CCN(c3nn4cc(-c5ccc(F)cc5)nc4s3)CC2)cc1,0.155,
Cn1c(=O)oc2cc(S(=O)(=O)CCC(=O)NCCc3ccc(Cl)cc3)ccc21,-2.53,
Cc1cccc(S(=O)(=O)c2cn(Cc3ccccc3)c3cc(N4CCOCC4)c(F)cc3c2=O)c1,9.72,
COc1ccc(Cn2ccn(CC(=O)Nc3cc(C)ccc3C)c(=O)c2=O)cc1,0.673,
Cc1ccc(-c2nc3ccccn3c2Nc2ccc(F)cc2)o1,-7.84,
CCCc1nn2c(=O)cc(COC(=O)c3ccc(NC(=O)C(C)Oc4ccccc4)cc3)nc2s1 (configuration not stated),-8.84,
N#CN1CCC(NS(=O)(=O)c2cccc(F)c2)C1 (configuration not stated),-0.967,
COc1ccc(Cl)cc1NC(=O)CSc1nc2ccccc2c2nc(-c3ccccc3)nn12,-6.43,
O=C(CN1c2ccccc2S(=O)(=O)c2ccccc21)Nc1cccc(C(F)(F)F)c1,4.41,
C#CCOc1ccc(C2CC(=O)Nc3c2c(C)nn3-c2nc(C)cc(C)n2)cc1 (configuration not stated),-7.62,
COc1cc(OC)cc(C(=O)Nc2cc3nn(-c4ccccc4)nc3cc2Cl)c1,1.15,
Cc1c(Cl)cccc1NC(=O)CCS(=O)(=O)c1ccc2c(c1)oc(=O)n2C,0.402,
COc1ccc(NC(=O)CCc2nnc3n(CC(C)C)c(=O)c4ccccc4n23)cc1OC,0.559,

Compound,"activity, negative = inhibition [%]",Potency
O=S(=O)(c1ccc2nc(NCc3ccccc3Cl)ccc2c1)N1CCCCC1,44.9,
CCCN1CCC(=O)N(C(CSc2ccc(OC)cc2)Cc2ccccc2)CC1 (configuration not stated),-9.3,
CN(C(=O)COC(=O)c1cc(-c2ccco2)nc2ccccc12)C1CCS(=O)(=O)C1 (configuration not stated),,35.5 µM (active)
CC(C)(C)NS(=O)(=O)c1cccc(Nc2nn3c(=O)c4ccccc4nc3s2)c1,102,
CCOC(=O)C1CCN(C(=O)CSc2c3c(nc4ccc(Cl)cc24)CCCC3)CC1,-0.165,
NC(=O)C1CCN(c2cc(-c3ccc4c(c3)OCCCO4)ncn2)CC1,0.493,
CCCN(CCC)CCNC(=O)Cn1cnc2sc(C)c(S(=O)(=O)N3CCC(C)CC3)c2c1=O,-1.59,
CCCC(=O)Nc1cc(C(=O)NCc2ccc(OC)cc2)ccc1S(=O)(=O)c1ccc(Cl)cc1,8.08,
CCCCS(=O)(=O)c1oc(-c2cccs2)nc1S(=O)(=O)c1ccccc1,14.3,
CNC(=O)CN1C(=O)c2cccnc2Sc2ccccc21,8.77,
O=C(NCc1nnc(C(=O)Nc2ccc(C(F)(F)F)cc2Cl)o1)c1ccccc1,4.91,
N#CN1CCC(NC(=O)c2ccc(F)cc2)CC1,-0.423,
Cc1ccc2[nH]c3c(=O)n(CC(=O)NC(C)C)ncc3c2c1,5.47,
O=C(O)c1ccc2c(c1)N(Cc1ccc(F)cc1)C(=O)c1ccccc1S2=O (configuration not stated),0.384,
Oc1ccc(Br)cc1C1C=C(c2ccc3c(c2)OCO3)NC(c2ccc(Cl)cc2)N1 (configuration not stated),52.8,
CN(C)c1ccc(C(=O)NCC(=O)OC(C(=O)Nc2cc(C(F)(F)F)ccc2Cl)c2ccccc2)cc1 (configuration not stated),-0.299,
CCOC(=O)c1cccc(NC(=O)Cn2cnc3nc4c(cc3c2=O)CCCC4)c1,-0.357,
N#Cc1nc(Nc2cccc(Cl)c2)nc(NC2CCCC2)n1,1.36,
COc1cccc(C2C(C(=O)Nc3ccc(C)cc3C)=C(C)Nc3c(C(=O)Nc4ccccc4)cnn32)c1 (configuration not stated),11.3,
O=C(c1ccc2c(c1)N(Cc1ccccc1)C(=O)c1ccccc1S2(=O)=O)N1CCC(Cc2ccccc2)CC1,4.02,
CCc1ccccc1NC(=O)c1ccc2nc(CCc3ccccc3)oc2c1,2.6,
CC(Nc1ncnc2ccc(-c3ccc4c(c3)OCO4)cc12)c1ccco1 (configuration not stated),14.7,
COc1ccc(CCC(=O)NCc2ccc3c(c2)CCN3C(=O)c2ccc(F)cc2)cc1,-7.47,
Oc1ccc(/C=C/c2c(F)cccc2F)c2cccnc12,0.14,
COc1ccc(CNC(=O)CSc2n[nH]c(-c3ccc(F)cc3)n2)cc1,-3.7,

Compound,"activity, negative = inhibition [%]",Potency
CN(Cc1cncn1C)c1ncnc2ccc(-c3ccc4c(c3)OCO4)cc12,-0.072,
Cc1cc2c(s1)c1cnn(Cc3cc(F)c(Cl)cc3Cl)c(=O)c1n2C,-4,
Cc1cc(C(=O)OCC(=O)N2C(C)CCCC2C)c2ccccc2n1 (configuration not stated),3.11,
Cc1cc2c(cc3c(SCc4nc(-c5ccccc5)oc4C)nnc(C)n32)o1,8.69,
N#Cc1ccc(OC2=NS(=O)(=O)c3ccccc32)cc1,-6.79,
CCN(Cc1ccccc1)C(=O)c1cn(-c2cccc(OC)c2)c(=O)c2ccccc12,-15.2,
CCCCn1c(=O)c2oc3ccccc3c2n(CC(=O)Nc2ccccc2OC)c1=O,-1.59,
O=C(CC1Oc2ccc(Cl)cc2NC1=O)NCc1ccccc1 (configuration not stated),1.66,
C=CCNC(=O)c1ccc2nc(-c3ccco3)c(-c3ccco3)nc2c1,20.3,
CN1C(=O)c2ccccc2Sc2ccc(NC(=O)Cc3ccc(Cl)cc3)cc21,26.7,
CC(C)Oc1cccc(-c2cnc(N3CCC(C(N)=O)CC3)s2)c1,1.95,
Cc1ccc(S(=O)(=O)CCC(=O)OCC(=O)N(C)C2CCS(=O)(=O)C2)cc1 (configuration not stated),-16,
Cc1ccc(-c2nnc3c4ccccc4c(C)nn23)cc1NC(=O)c1cccc(Br)c1,-5.3,
COc1ccc(CC(=O)N2CC(=O)Nc3ccc(Br)cc3C2c2ccc(F)cc2)cc1OC (configuration not stated),-0.0112,
Cc1ccccc1CN1CCC(CNC(=O)c2cc3ccc4cccnc4c3[nH]2)CC1,2.12,
CC(=O)N1c2ccccc2CC1C(=O)N1CCN(c2ccc(F)cc2)CC1 (configuration not stated),-8.41,
CCOc1ccccc1C(=O)Nc1ccc(S(=O)(=O)N2CCCCC2c2cccnc2)cc1 (configuration not stated),21.9,
O=C(CNC(=O)c1ccc(Cl)cc1Cl)OC(C(=O)Nc1cc(C(F)(F)F)ccc1Cl)c1ccccc1 (configuration not stated),36.8,
Cc1ccc(CNc2ncnc3cc(-c4ccc5c(c4)OCO5)ccc23)o1,62,
Cc1cc(C)n2ncc(C(=O)N3CCCC3)c2n1,-11.3,
CCc1nnc(SCc2c(F)cccc2Cl)c2cc3sccc3n12,0.246,
COc1ccc(C2/C=C\CN(C(=O)c3ccc(C)cc3)C(Cc3ccccc3)C(=O)N2Cc2ccc(F)cc2)cc1 (configuration not stated),8.96,

# — PubChem BioAssay AID504891 (National Center for Advancing Translational Sciences (NCATS), 2011)
